# Data from PubChem BioAssay (NCI).
# Compounds without any hit were thinned out: in the full panel of roughly 83,000, 20% have a hit.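 The test compound was applied at a single concentration to cells in 96-well plates for 48 hours, and percent growth was recorded.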 Values without a mark were called inactive. Activity calls are given as the source filed them. How the source made its calls: active means growth percent below 10; inactive means the rest.
# Test system: HL-60(TB) leukemia
# Experiment: NCI-60 one-dose screen, 48 h (100 = growth as untreated, 0 = no growth, -100 = all killed)
# Settings: 10 µM unless noted
row,Compound,growth
1,O=C(/C=C/c1cc2ccccc2[nH]c1=O)c1ccc2c(c1)OCO2,79%
2,COc1cc2cc(NCc3cccc(Cl)c3)nc(C)c2cc1OC,14.5%
3,O=C(O)CCCN1C(=O)/C(=C/c2cn(-c3ccccc3)nc2-c2ccc([N+](=O)[O-])cc2)SC1=S,83.4%
4,COc1ccc(OC)c([N+](=O)[O-])c1C=O,88.2%
5,O=C(/C=C/c1cccs1)Nc1ncc(Cc2ccc(Cl)c(Cl)c2)s1,14%
6,O=C(/C=C/c1ccco1)c1ccccc1O,92.5%
7,NC(=O)c1noc(C(=O)c2ccccc2)c1N,93.7%
8,COc1cc(-c2nn3c(/C=C4/C(=O)Nc5ccccc54)c(-c4ccc(C)cc4)nc3s2)cc(OC)c1OC,34.8%
9,CCCCOc1ccc(/C=C2/SC(N3CCOCC3)=NC2=O)cc1OCC,101%
10,Cc1ccc(C)c(-c2csc(Nc3ccc(C)c(C)c3)n2)c1,34.4%
11,O=C(Nc1ccc(Cl)cn1)C1(c2ccccc2)CCCCC1,51.5%
12,C#C[C@]1(O)CC[C@H]2[C@@H]3CC=C4c5sc(N=C(N)N)nc5CC[C@]4(C)[C@H]3CC[C@@]21C,-44.8% (active)
13,O=S(=O)(c1ccccc1)n1ccc(-c2ccc3c(c2)CCO3)n1,109%
14,c1ccc2c(c1)Sc1ccccc1S2,107%
15,CCC1(C2CCCC2)NC(=O)NC1=O (stereo not given),90.9%
16,CCCCSc1ccc2nc(-c3ccc(OCCCN=C(N)N)cc3)cn2c1,41.1%
17,O=C1/C(=C/c2ccc(O)c(O)c2)COc2ccc(-c3ccccc3)cc21,-15.8% (active)
18,Nc1nc2c(ncn2[C@@H]2O[C@H](CS)[C@@H](O)[C@H]2O)c(=O)[nH]1,101%
19,O=S(=O)(NCCCNc1nccc(-c2c(-c3ccccc3)nc3occn23)n1)c1ccc(Cl)cc1,101%
20,CCOC(=O)C(C)(c1ccccc1)c1ccccc1,104%

row,Compound,growth
1,CN1C(=O)/C(=C\c2nc([P+](c3ccccc3)(c3ccccc3)c3ccccc3)c(N3CCOCC3)o2)SC1=S,-15.1% (active)
2,N#Cc1cccc(OCc2nc(N)nc(N)c2-c2ccc(Cl)c(Cl)c2)c1,29.8%
3,Cc1oc(-c2ccc(Cl)cc2)nc1C1=NN(C(=O)c2ccncc2)C(c2ccccc2)C1 (stereo not given),97.7%
4,CCC(C)C(N)C(=O)NC(CC(N)=O)C(=O)NC(CC(C)C)C(=O)NC(CCCCN)C(=O)NC(C)C(=O)NC(CC(C)C)C(=O)NC(C)C(=O)NC(C)C(=O)NC(CC(C)C)C(=O)NC(C)C(=O)NC(CCCCN)C(=O)NC(CCCCN)C(=O)NC(C(=O)NC(CC(C)C)C(N)=O)C(C)CC (stereo not given),56.1%
5,Cn1cnc2c(F)c(Nc3ccc(Br)cc3Cl)c(C(=O)NOCCO)cc21,24.5%
6,Brc1ccc(C2CC(c3cccc(Nc4ccncc4)c3)=NN2c2ccccc2)cc1 (stereo not given),56.9%
7,COc1cc2c(c(OC)c1OC)-c1cc(I)c(O)cc1[C@@H](NC(C)=O)CC2,12.7%
8,S=c1cnc2ccccc2[nH]1,86.4%
9,CC(=O)OCCCCCNc1ccccc1,76.3%
10,O=C(CCCCC(=O)Oc1c(Cl)cc(Cl)cc1[N+](=O)[O-])Oc1c(Cl)cc(Cl)cc1[N+](=O)[O-],81.9%
11,CN(CCC#N)c1ccc(/C=C2\NC(=O)NC2=O)cc1,92.2%
12,COc1ccc(Nc2ncc(Br)c(NCCCNC(=O)C3CCCC3)n2)cc1,17%
13,CN(C)CCN1C(=O)c2cccc3c(-c4ccc5ncn(C6CCCCC6)c5c4)ccc(c23)C1=O,13.8%
14,Cc1csc2ccc(Cl)cc12,110%
15,Cc1cccc(/C=N/n2c(-c3ccc(Cl)cc3)nc3c(Br)cc(Br)cc3c2=O)c1,70.8%
16,CCCCCSc1ccc2nc(NC(=O)OCCC)sc2c1,5.41% (active)
17,O=S1(=O)C=C(c2ccccc2)C(c2ccccc2)=C1,-16.3% (active)
18,Cc1c2cnccc2c(C)c2c1c1cc(C3OCCCO3)ccc1n2C,-4.04% (active)
19,CCSc1nnc(Nc2ccc(C(C)C)cc2)s1,48.8%
20,COc1ccc(-c2cc(=O)oc3ccc(Cl)cc23)cc1F,-21.9% (active)
